Measured values from the supplement of paper PMC11732987, “Enantioselective OTUD7B fragment discovery through chemoproteomics screening and high-throughput optimisation” (Communications Chemistry, 2025).
A number with no mark means an inactive call.

How the values were obtained:
Experiment in all cases: log2 ratio of Biotin-Ahx-Ub-VS probe labelling (fragment/DMSO); higher = less target engagement (more negative = stronger competition), active = hit call of the paper (q ≤ 0.05, log2 ratio ≤ -1)
Settings in all cases: compound concentration: 200 uM; treatment time: 3 h
[1] = molecular target: USP34 (UniProt Q70CQ2)
Sequence of USP34 (Q70CQ2 whole entry, the tested form may be a part): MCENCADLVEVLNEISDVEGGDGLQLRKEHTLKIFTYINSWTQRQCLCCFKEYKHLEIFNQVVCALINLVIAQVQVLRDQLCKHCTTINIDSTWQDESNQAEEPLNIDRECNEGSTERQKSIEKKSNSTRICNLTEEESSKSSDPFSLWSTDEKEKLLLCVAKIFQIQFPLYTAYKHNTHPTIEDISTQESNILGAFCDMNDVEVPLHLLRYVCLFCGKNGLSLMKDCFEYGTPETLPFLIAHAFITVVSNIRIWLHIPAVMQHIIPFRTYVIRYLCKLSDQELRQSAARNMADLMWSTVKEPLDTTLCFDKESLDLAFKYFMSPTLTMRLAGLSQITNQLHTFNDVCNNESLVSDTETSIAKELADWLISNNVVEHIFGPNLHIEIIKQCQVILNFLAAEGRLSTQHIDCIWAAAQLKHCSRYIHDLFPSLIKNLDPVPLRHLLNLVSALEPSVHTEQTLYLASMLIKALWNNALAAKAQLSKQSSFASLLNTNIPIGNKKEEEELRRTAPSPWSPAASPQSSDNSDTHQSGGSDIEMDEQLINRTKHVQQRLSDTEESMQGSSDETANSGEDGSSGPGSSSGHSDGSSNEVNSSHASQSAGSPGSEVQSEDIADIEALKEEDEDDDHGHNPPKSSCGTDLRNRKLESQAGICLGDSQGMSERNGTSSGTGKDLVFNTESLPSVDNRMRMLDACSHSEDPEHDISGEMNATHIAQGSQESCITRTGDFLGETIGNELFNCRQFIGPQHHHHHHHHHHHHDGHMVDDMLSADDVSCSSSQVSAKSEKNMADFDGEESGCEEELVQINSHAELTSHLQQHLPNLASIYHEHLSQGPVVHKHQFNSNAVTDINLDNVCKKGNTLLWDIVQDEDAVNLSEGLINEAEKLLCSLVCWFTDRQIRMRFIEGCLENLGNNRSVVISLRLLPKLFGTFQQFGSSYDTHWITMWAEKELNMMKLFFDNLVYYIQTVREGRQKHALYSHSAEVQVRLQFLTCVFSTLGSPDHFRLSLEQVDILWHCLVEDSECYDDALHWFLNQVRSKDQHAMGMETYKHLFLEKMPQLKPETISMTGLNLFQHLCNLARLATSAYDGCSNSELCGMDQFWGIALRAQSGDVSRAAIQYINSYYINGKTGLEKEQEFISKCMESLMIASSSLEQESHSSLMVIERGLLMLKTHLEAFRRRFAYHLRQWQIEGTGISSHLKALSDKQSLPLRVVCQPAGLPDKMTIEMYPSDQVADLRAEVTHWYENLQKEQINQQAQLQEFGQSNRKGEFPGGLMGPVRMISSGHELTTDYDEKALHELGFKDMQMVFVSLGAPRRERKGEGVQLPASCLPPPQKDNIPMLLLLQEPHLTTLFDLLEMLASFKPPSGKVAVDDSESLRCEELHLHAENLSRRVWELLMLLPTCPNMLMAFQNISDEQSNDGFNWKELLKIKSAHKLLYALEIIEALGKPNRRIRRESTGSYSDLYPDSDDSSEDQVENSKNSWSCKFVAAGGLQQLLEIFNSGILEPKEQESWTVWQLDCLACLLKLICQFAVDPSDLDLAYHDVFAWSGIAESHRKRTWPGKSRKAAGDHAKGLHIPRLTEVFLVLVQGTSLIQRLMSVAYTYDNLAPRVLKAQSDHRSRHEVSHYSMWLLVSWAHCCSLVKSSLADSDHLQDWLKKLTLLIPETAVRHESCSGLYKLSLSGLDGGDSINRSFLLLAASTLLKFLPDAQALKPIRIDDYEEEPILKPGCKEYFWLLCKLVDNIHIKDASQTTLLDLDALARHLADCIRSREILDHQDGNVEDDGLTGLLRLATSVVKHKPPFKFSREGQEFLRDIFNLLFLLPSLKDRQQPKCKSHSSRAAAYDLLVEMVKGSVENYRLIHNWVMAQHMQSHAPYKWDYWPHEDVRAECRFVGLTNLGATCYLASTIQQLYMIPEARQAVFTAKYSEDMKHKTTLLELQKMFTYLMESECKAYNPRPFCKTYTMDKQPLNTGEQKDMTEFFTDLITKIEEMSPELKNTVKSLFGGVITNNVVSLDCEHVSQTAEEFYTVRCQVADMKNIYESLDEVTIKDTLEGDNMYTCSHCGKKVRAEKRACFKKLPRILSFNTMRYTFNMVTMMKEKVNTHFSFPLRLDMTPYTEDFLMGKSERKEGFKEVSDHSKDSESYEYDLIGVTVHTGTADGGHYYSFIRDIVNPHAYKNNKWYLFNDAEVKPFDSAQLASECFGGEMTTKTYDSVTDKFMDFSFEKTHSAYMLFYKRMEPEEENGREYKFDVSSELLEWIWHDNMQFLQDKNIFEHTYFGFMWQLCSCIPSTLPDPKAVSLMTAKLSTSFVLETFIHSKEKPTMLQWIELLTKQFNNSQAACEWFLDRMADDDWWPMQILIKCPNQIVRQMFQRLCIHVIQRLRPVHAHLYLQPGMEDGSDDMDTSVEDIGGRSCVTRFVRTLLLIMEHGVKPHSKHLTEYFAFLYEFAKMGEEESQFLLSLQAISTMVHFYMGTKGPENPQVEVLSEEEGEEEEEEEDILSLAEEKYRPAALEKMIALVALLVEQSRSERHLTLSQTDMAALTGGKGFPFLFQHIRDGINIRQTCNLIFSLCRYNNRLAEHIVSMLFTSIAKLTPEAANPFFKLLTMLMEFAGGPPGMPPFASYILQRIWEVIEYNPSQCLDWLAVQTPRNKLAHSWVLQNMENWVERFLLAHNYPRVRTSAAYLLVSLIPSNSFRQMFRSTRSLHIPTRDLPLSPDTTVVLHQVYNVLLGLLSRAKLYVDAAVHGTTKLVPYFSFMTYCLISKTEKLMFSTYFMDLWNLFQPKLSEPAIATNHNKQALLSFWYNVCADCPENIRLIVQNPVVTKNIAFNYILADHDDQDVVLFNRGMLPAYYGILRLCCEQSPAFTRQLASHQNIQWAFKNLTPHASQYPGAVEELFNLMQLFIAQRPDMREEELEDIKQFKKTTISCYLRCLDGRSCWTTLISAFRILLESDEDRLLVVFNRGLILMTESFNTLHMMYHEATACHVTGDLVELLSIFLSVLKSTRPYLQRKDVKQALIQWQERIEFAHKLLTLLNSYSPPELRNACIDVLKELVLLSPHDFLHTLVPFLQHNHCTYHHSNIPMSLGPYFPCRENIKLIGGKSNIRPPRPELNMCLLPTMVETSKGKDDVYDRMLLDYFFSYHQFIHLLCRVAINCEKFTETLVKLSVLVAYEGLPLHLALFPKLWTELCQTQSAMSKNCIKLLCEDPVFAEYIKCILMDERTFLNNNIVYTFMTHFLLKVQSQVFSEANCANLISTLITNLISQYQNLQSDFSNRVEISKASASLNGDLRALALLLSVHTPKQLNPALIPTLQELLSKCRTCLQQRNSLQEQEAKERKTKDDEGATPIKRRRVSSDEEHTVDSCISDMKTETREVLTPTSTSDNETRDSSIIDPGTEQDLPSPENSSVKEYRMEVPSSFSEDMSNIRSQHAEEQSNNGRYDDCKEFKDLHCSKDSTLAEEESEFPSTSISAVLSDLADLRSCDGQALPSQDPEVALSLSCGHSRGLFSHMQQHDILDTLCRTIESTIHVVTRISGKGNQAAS
Method in brief: (§1)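 Values give the average log2 ratio of fragment to vehicle, assessed by unpaired t-test on global-median-normalised Spectronaut label-free quantities. Proteins needed ≥2 unique peptides. HEK293T lysate (495 µg per sample) was treated in triplicate with fragment at 200 µM or vehicle for 3 h and then with Biotin-Ahx-Ub-VS at 0.5 µM final for 1 h. Labelled DUBs were NeutrAvidin-enriched, digested and run by diaPASEF LC-MS/MS.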

[2] = molecular target: T1, USP36 (UniProt Q9P275)
T1 sequence (whole entry): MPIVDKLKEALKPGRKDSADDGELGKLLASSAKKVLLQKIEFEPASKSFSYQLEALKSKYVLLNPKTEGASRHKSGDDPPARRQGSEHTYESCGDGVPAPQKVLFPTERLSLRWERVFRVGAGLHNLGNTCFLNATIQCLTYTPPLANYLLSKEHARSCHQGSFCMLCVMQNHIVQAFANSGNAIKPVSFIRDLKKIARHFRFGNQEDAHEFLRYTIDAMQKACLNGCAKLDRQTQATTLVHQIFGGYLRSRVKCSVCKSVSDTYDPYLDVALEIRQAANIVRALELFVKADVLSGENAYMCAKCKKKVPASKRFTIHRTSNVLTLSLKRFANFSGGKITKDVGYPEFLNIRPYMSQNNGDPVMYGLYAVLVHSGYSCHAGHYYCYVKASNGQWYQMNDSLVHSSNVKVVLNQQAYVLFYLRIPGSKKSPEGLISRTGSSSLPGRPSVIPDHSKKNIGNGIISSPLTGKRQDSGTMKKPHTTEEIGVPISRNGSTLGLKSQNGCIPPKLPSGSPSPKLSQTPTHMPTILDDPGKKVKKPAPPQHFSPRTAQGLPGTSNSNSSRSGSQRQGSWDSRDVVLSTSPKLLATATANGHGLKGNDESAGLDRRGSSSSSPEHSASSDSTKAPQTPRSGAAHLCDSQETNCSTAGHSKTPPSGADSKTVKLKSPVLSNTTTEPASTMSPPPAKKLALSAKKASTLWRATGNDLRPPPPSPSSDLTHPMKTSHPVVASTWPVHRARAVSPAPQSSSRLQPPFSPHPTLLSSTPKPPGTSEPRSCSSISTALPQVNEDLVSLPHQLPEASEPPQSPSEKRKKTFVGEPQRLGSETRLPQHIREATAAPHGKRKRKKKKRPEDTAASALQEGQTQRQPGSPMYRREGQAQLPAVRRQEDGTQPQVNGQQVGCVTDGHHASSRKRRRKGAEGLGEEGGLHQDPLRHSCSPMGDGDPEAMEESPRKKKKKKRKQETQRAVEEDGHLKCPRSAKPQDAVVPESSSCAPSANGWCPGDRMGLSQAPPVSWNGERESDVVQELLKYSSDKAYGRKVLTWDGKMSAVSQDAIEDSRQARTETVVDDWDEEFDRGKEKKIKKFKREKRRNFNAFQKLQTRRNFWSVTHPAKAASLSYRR
Method in brief: as §1

[3] = molecular target: T2, USP38 (UniProt Q8NB14)
T2 sequence (whole entry): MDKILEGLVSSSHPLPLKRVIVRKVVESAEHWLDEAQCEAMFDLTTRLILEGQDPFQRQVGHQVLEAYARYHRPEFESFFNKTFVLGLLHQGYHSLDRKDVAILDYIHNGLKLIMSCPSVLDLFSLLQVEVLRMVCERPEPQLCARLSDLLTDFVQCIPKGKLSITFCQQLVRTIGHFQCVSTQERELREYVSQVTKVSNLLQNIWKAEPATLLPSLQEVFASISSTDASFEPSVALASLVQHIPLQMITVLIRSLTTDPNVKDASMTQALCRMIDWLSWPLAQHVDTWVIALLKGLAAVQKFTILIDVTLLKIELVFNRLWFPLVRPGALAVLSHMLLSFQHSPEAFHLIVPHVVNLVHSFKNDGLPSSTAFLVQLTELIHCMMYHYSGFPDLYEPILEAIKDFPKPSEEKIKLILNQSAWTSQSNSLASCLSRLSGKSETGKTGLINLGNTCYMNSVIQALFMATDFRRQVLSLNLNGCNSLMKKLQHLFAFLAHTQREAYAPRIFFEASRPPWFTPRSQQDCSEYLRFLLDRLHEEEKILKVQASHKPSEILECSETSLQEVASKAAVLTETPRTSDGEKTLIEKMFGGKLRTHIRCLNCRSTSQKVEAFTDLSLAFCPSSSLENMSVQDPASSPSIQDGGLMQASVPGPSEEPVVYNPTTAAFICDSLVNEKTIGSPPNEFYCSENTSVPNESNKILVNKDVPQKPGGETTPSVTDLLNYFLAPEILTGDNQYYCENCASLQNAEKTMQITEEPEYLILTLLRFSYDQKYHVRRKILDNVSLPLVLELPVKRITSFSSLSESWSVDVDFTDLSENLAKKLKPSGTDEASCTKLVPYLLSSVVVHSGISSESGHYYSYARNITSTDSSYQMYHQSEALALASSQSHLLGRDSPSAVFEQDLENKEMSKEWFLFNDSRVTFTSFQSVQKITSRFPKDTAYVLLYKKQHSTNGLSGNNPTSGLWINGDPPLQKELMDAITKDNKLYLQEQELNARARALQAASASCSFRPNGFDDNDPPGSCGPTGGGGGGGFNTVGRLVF
Method in brief: as §1

[4] = molecular target: T3, USP39 (UniProt Q53GS9)
T3 sequence (whole entry): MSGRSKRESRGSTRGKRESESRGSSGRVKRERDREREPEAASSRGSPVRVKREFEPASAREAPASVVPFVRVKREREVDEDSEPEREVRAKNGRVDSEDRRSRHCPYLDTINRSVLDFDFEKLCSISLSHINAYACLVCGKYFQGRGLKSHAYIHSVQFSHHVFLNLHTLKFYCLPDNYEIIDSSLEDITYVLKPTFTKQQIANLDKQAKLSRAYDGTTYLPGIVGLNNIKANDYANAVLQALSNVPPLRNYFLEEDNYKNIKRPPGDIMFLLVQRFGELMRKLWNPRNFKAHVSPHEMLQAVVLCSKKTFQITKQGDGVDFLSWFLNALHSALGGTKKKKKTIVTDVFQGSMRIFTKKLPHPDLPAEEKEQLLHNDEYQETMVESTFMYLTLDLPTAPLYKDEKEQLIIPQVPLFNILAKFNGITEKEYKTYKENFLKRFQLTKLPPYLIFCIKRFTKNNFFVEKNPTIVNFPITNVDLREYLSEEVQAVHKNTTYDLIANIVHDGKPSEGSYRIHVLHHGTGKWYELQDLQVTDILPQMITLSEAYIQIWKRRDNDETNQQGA
Method in brief: as §1

[5] = molecular target: T4, USP4 (UniProt Q13107)
T4 sequence (whole entry): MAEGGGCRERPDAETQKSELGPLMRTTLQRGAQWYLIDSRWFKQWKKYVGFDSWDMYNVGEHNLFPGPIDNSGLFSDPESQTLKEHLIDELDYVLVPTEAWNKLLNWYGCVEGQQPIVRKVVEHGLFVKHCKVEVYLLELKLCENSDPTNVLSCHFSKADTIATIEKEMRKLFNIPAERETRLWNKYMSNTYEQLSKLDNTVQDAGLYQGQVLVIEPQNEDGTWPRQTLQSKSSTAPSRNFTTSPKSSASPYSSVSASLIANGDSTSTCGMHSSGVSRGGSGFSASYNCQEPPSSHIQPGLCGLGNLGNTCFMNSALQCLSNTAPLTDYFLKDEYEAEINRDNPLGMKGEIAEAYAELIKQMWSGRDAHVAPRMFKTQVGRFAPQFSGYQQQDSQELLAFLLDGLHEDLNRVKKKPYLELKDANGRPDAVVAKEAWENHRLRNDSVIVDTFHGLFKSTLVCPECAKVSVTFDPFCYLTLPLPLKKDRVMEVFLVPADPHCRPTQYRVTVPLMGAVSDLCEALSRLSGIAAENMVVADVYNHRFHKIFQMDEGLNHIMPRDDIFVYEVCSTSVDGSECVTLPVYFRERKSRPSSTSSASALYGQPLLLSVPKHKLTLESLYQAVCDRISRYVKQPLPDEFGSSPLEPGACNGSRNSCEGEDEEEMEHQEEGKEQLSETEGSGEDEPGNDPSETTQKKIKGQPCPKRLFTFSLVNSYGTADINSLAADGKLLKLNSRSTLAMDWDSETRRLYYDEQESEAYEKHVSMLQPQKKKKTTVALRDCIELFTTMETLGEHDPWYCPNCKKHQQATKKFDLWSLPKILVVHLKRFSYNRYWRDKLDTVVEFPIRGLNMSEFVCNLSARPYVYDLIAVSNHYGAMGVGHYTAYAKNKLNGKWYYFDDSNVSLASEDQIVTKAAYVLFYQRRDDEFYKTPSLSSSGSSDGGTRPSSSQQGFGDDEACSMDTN
Method in brief: as §1

Q: For `O=C(CCl)N1CCN(C(=O)N2CCCCC2)CC1`, which “log2 ratio of Biotin-Ahx-Ub-VS probe labelling” value (“log2 ratio” below) [1] is on record?
A: -0.512

Q: What about the “log2 ratio” value [2] of the same compound?
A: -0.269

Q: And the “log2 ratio” value [3]?
A: -1.04 (active)

Q: What about the “log2 ratio” value [4] of the same compound?
A: -0.223

Q: What about the “log2 ratio” value [5] of the same compound?
A: -1.05 (active)
